Records with an inconclusive call do not appear. A call without a number means that no potency is given here. Activity calls are given as the source filed them. The call rests on the fitted dose curve; in most records, active means well fitted inhibition curve with a large enough effect; inconclusive means small, poorly fitted or top-dose-only effect, or effect the other way; inactive means flat fitted curve, though single readings scatter.
Potency means the concentration at half of the fitted maximal effect.

Chain of Ubiquitin carboxyl-terminal hydrolase 2 (Homo sapiens) (O75604 whole entry, looked up): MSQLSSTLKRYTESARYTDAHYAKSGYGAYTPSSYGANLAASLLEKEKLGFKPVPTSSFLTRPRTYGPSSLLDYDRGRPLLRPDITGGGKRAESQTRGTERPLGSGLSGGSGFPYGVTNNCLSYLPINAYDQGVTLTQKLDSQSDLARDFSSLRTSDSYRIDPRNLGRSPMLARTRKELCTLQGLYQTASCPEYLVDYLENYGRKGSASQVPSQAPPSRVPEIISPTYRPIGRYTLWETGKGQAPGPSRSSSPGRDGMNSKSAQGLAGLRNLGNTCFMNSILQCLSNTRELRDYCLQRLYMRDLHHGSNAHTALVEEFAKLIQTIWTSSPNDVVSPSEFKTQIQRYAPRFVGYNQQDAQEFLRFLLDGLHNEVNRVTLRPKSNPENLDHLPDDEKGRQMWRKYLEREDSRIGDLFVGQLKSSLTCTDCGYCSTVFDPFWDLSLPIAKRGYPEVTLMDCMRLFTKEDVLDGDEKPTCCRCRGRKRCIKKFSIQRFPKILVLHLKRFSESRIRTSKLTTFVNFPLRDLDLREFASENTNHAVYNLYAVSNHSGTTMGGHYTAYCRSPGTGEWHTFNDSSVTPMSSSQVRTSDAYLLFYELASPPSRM

The assay addresses Ubiquitin carboxyl-terminal hydrolase 2 (Homo sapiens) (UniProt O75604). The assay can be described thus: Confirmation Assay for Inhibitors of Ubiquitin-specific Protease USP2a Using CHOP2 as the Reporter. Further: nearly all actives have a fitted effect of over 55% in size. As to conditions: USP2 core, Ub-CHOP2 coupled reporter fluorescence; series mostly up to 38.3 µM. The source says: NIH Molecular Libraries Probe Centers Network [MLPCN] NIH Chemical Genomics Center [NCGC] MLSCN Grant: XO1-MH079852-01 PI Name: Nicholson, Ben. Progenra Inc, Malvern, PA NCGC Assay Overview: Homeostasis of cellular proteins is maintained through a combination of synthesis and degradation. The pathway that accounts for the majority of protein degradation is the ubiquitin-proteasomal pathway. Ubiquitin (Ub) is highly conserved in all cells and the generation of a multi-Ub chain typically targets proteins for degradation by the proteasome. However, ubiquitination is highly reversible and dynamic. Deubiquitination, the reverse process, is catalyzed through the action of enzymes referred to as isopeptidases or deubiquitinating enzymes (DUBs). This group of enzymes is collectively responsible for maintaining adequate pools of free ubiquitin and regulating the ubiquitination status of cellular proteins. The class of DUBs referred to as the ubiquitin-specific proteases (USP) family functions endoproteolytically to cleave Ub chains from a wide range of protein substrates. USP2a deubiquitinates fatty acid synthase (FASN) which has recently been identified as an emerging oncology target. To identify inhibitors of USP2a a cell-free assay was employed. […] The reporter enzyme chosen is an […] called CHOP2, which is activated when the Ub is cleaved by USP2. The free and now activated reporter can subsequently act on its reporter substrate. Thus, this coupled assay gives a fluorescent read-out at excitation/emission wavelengths of 485/531. The assay was developed by Progenra, Inc. and has been licensed for sale by LifeSensors, Inc. as Ub-CHOP2-Reporter-Kit (#PR1101).
NCGC Assay Protocol Summary: The assay buffer, prepared fresh at the day of the assay, contains 20mM Tris-HCl pH 8.0, 2mM CaCl2, 2mM beta-Mercaptoethanol, 0.05% CHAPS. 3ul of 20nM (10nM final) USP2 core, which is stored on ice, is dispensed into a medium-binding black solid Kalypsys 1,536 well plate using the Kalypsys dispenser. The assay plate is then pinned with 23nL compound with the Kalypsys pintool in columns 5-48. The controls are pinned as follows: column 1 two-fold dilutions of 2M NEM in duplicate; column 2 2M NEM (final concentration 38.2mM); column 3&4 DMSO. The assay plate is incubated at RT for 30min. Subsequently, 1.5uL of 100nM (25nM final) Ub-CHOP2 and 1.5uL of 100nM (25nM final) Reporter Substrate (both stored on ice and protected from light) were dispensed into the plate using the Kalypsys dispenser. Plates were read after 60min RT incubation on a ViewLux (Perkin Elmer) plate reader using the following wavelengths Ex 485nm /Em 531nm. Data were normalized to the to AC100 inhibition (NEM). Concentration-response curves were fitted to the normalized data and the concentration-response curves were then classified based on curve quality (r2), response magnitude and degree of measured activity. The time zero reading was used to flag fluorescence artifacts. Keywords: ubiquitination, deubiquitination, proteases, profluorescent, MLSMR, MLPCN, NIH Roadmap, qHTS, NCGC
Consider `c1ccc(-c2ccccc2OCCCN2CCOCC2)cc1`, for which the Potency entry is “inactive”.

Take `O=C1Nc2ccccc2SC(c2ccccc2)C1O` (stereo not given): the Potency was 13.1 µM (active).

Take `O=C(CC1Oc2ccccc2NC1=O)NCc1ccc(Cl)cc1` (stereo not given): the Potency result was “inactive”.

Take `NC(=O)c1ncc(C(F)(F)F)cc1Oc1cccc(F)c1`: the Potency result is “inactive”.

As for `Cn1c(SCc2nc3ccccc3s2)nnc1-c1cccs1`, the Potency result is “inactive”.

Turning to `COc1cc(/C=N/NC(=O)c2cc(-c3ccccc3)nc3ccccc23)ccc1O`, the Potency entry was “inactive”.

For `Cc1cc(C(=O)CSc2nnc(Nc3ccccc3F)s2)c(C)n1CC1CCCO1` (stereo not given), the Potency entry is “inactive”.

Take `C=CC[C@@H](CC(=O)N(CCO)Cc1ccccc1)C(=O)NCCOC(=O)[C@H](CC=C)CC(=O)OC(C)(C)C`: the Potency result was “inactive”.

With `O=C(NCc1ccccc1)C1CCC1`, the Potency result is “inactive”.

Turning to `Cc1cc(NC(=O)CN2C(=O)NC3(CCCCC3C)C2=O)no1` (stereo not given), the Potency result was “inactive”.

On to `N#C/C(=C\c1ccc(O)c(O)c1)C(=O)Nc1cccc2ncccc12`, for which the Potency is 18.5 µM (active).

For `Nc1ccc2nc(-c3cccc(-c4nc5ccc(N)cc5[nH]4)c3)[nH]c2c1`, the Potency result was “inactive”.

`COC1=CCC2([N+](=O)[O-])CN(CCO)CC1([N+](=O)[O-])C2` (stereo not given): the Potency entry was “inactive”.

Consider `O=C(O)CCn1c(C2CCCCC2)nc2ccccc21`, for which the Potency result is “inactive”.

For the compound `O=C1c2ccccc2C(=O)N1CCC1=CCCCC1`, the Potency result was “inactive”.

In the case of `O=c1cc(CO)oc(CN2CCN(Cc3ccccc3)CC2)c1O`, the Potency result was “inactive”.

For the compound `O=C(Nc1ccccc1)c1cc(Cl)nc2ccccc12`, the Potency entry is “inactive”.

In the case of `Cn1c(=O)c(C(=O)Nc2ncccc2O)c(O)c2ccccc21`, the Potency entry was “inactive”.

Take `COc1cc(/C=C(/C(=O)c2cccs2)c2nc3ccccc3[nH]2)ccc1O`: the Potency result was “inactive”.

Consider `COC(=O)C1CCN(C(=O)COC(=O)CC(NC(N)=O)c2ccc(Cl)cc2)CC1` (stereo not given), for which the Potency result is “inactive”.

With `O=C(Nc1ccc(N2CCCC2)cc1)c1ccc(Br)cc1`, the Potency was 16.5 µM (active).

For `Cc1ccc(C2=N/C(=C\c3c(C)nn(-c4ccccc4)c3N3CCCC3)C(=O)O2)cc1`, the Potency entry is “inactive”.

For `O=C(CSc1nnnn1-c1ccc(F)cc1)c1ccc(O)c(O)c1`, the Potency result was “inactive”.

For `CCOC(=O)N1CCN(C(=O)CN(c2ccc(Oc3ccccc3)cc2)S(C)(=O)=O)CC1`, the Potency result is “inactive”.

`COCc1c(C(=O)OCC(=O)c2c(N)n(CC(C)C)c(=O)n(C)c2=O)oc2ccccc12`: the Potency entry was “inactive”.

As for `Cc1ccc(SCC(=O)Nc2ccc(C(=O)Nc3ccc(O)cc3)cc2)cc1`, the Potency entry is “inactive”.

Turning to `Cc1ccc(CN2C(=O)N/C(=C\c3cccn3-c3cccc(C(=O)O)c3)C2=O)cc1`, the Potency entry is “inactive”.

As for `Nc1c(C(=O)Nc2ccc(Cl)cc2)oc2ccccc12`, the Potency result was “inactive”.

In the case of `Cc1nc(NC(C)C)c2cnn(CCc3ccccc3)c2n1`, the Potency result was “inactive”.

With `Cc1cc(SCC(=O)Nc2ccccc2)nc(C)n1`, the Potency result is “inactive”.

In the case of `CC(CN1CCCCC1)OC(=O)c1ccc(Cl)cc1` (stereo not given), the Potency result is “inactive”.

Consider `CC(=O)N1c2c(cc(Br)cc2S(=O)(=O)NCc2cccnc2)CC1C` (stereo not given), for which the Potency result is “inactive”.

On to `COc1ccc2[nH]c(=O)c(CN(C)C(=O)C3CCCCC3)cc2c1`, for which the Potency result was “inactive”.

Regarding `CCOC(=O)c1[nH]c2ccc(OC)cc2c1NC(=O)CCN1CCC(C)CC1`, the Potency entry is “inactive”.

`COc1ccc(NC(=S)NC(=O)/C=C/c2ccco2)cc1`: the Potency result is “inactive”.

For `COc1cc2cc(CN(CCN3CCCC3)C(=O)Nc3ccc(F)cc3)c(=O)[nH]c2cc1OC`, the Potency result is “inactive”.

`COc1cc(C(=O)OC2CCCCC2=O)cc(OC)c1C` (stereo not given): the Potency is 11.7 µM (active).

As for `CCSc1nc(N2CCCCC2)c2c(c1C#N)CCCC2`, the Potency entry is “inactive”.

Regarding `CCC(C)(C)n1nnnc1C(c1ccc(C)cc1)N1CCCC1` (stereo not given), the Potency result is “inactive”.

With `Cc1cccc(NCc2nc(-c3ccccc3)no2)c1`, the Potency result was “inactive”.

For the origin of these results see PubChem BioAssay AID493168 (National Center for Advancing Translational Sciences (NCATS), 2011).
